# Measured values published in the supplement of paper PMC6555819.
# Columns and labels:
# Assay in all cases: PBM binding z-score (relative to random genomic background probes); higher = stronger binding; sequences stand for … in GC…GCGATTGACAGCGTAGAATGAAGG
# [1] = tested on: FXR:RXRa (NR concentration 270 nM, RXRa partner concentration 90 nM)
# In short: (§1)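 Scanned fluorescence from custom Agilent 4×180K protein-binding microarrays was regression-normalized. Binding z-scores use random background probes as reference. Ligand-free nuclear receptor dimers were incubated on the arrays for 1 h and detected with antibodies against each partner (one per run).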
# [2] = tested on: LXRa:RXRa (NR concentration 270 nM, RXRa partner concentration 90 nM)
# In short: as §1
# [3] = tested on: LXRa homodimer (NR concentration 270 nM)
# In short: as §1
# [4] = tested on: LXRb:RXRa (NR concentration 270 nM, RXRa partner concentration 90 nM)
# In short: as §1
# [5] = tested on: LXRb homodimer (NR concentration 270 nM)
# In short: as §1
# [6] = tested on: PPARa:RXRa (NR concentration 270 nM, RXRa partner concentration 90 nM)
# In short: as §1
# [7] = tested on: PPARg:RXRa (NR concentration 180 nM, RXRa partner concentration 90 nM)
# In short: as §1
# [8] = tested on: PPARg:RXRa 270nM:90nM, anti-RXR (NR concentration 270 nM, RXRa partner concentration 90 nM)
# In short: as §1
# [9] = tested on: PPARg:RXRa 30nM:10nM, anti-RXR (NR concentration 30 nM, RXRa partner concentration 10 nM)
# In short: as §1
# [10] = tested on: PPARg:RXRa 90nM:30nM, anti-RXR (NR concentration 90 nM, RXRa partner concentration 30 nM)
# In short: as §1
# [11] = tested on: PPARg:RXRa DBDmut IVT, anti-RXR (DBD mutation: RXRa K156A/R161A, NR concentration 270 nM, RXRa partner concentration 90 nM)
# In short: as §1
# [12] = tested on: PPARg:RXRa IVT, anti-PPARg (NR concentration 270 nM, RXRa partner concentration 90 nM)
# In short: as §1
# [13] = tested on: PPARg DBDmut:RXRa IVT, anti-PPARg (DBD mutation: PPARg1 K132A/R137A, NR concentration 270 nM, RXRa partner concentration 90 nM)
# In short: as §1
# [14] = tested on: PPARg DBDmut IVT, anti-PPARg (DBD mutation: PPARg1 K132A/R137A, NR concentration 270 nM)
# In short: as §1
# [15] = tested on: PPARg homodimer (NR concentration 180 nM)
# In short: as §1
# [16] = tested on: PXR:RXRa (NR concentration 270 nM, RXRa partner concentration 90 nM)
# In short: as §1
# [17] = tested on: PXR homodimer (NR concentration 270 nM)
# In short: as §1
# [18] = tested on: RARa:RXR (NR concentration 270 nM, RXRa partner concentration 90 nM)
# In short: as §1
# [19] = tested on: RARa homodimer (NR concentration 270 nM)
# In short: as §1
# [20] = tested on: RARb:RXRa (NR concentration 270 nM, RXRa partner concentration 90 nM)
# In short: as §1
Sequence,PBM binding z-score [1],PBM binding z-score [2],PBM binding z-score [3],PBM binding z-score [4],PBM binding z-score [5],PBM binding z-score [6],PBM binding z-score [7],PBM binding z-score [8],PBM binding z-score [9],PBM binding z-score [10],PBM binding z-score [11],PBM binding z-score [12],PBM binding z-score [13],PBM binding z-score [14],PBM binding z-score [15],PBM binding z-score [16],PBM binding z-score [17],PBM binding z-score [18],PBM binding z-score [19],PBM binding z-score [20]
ATTTCTAGGTAACAAGTTCAGTGAAAGAGAGGAC,1.38,1.39,1.04,1.18,1.41,2.76,3.06,3.44,1.82,3.09,5.53,4.99,3.1,2.25,1.94,1.79,2.69,1.45,2.03,2.12
TCCTGTAGATCAAAGGTTAAGAAAGCCGAAGCCT,1.59,2.18,-0.208,2.2,-0.193,4.17,7.57,7.55,8.09,8.13,1.82,3.04,-0.37,0.441,1.34,1.72,-0.679,2.85,-0.272,1.78
CCGACTGGGCCAAAGGTCATTGATTCCAATGCTC,4.37,4.94,3.7,4.49,0.0732,6.09,11,10,8.79,12.1,3.83,5.72,-0.642,0.24,4.69,5.36,1.79,5.72,0.97,4.52
CAAACTAGGTGAAGAGGTCAAAGTCCGCTTCCCG,4.89,4.87,4.29,4.34,0.798,5.95,8.28,7.03,5.27,7.36,7.18,7.52,2.35,2.46,2.49,5.31,1.58,5.42,0.811,4.19
CCAGACAGGTGAAAGGTAAGTCAGTCTGGTACGC,0.207,0.575,-0.142,0.505,-0.505,2.87,4.52,5.14,3,4.82,2.21,2.43,-0.386,-0.609,0.848,0.517,-0.131,1.06,0.44,1.14
CCTGGCAGGCCAATCTGGGTCACTCAAGGCTTGA,0.937,0.927,-0.703,0.276,-1.26,2.69,1.37,2.06,-0.284,1.22,3.55,4.78,-0.588,-0.975,0.0231,0.725,-0.786,1.11,-1.09,1.64
CGAACTAGGTCAAGGACAGTGTATCTCCGCACGC,3.62,2.36,0.431,1.57,-0.208,4.9,7.62,6.48,3.91,5.64,7.97,8.01,3.03,0.882,1.62,1.43,-0.0646,2.03,0.437,3.95
CCTACTGGGCCATTCAGAGGTCATAGATCATATG,2.57,4,5.67,3.75,0.161,3.83,2.65,3.2,1.2,2.48,4.09,4.44,0.601,-0.0592,2.01,4.2,1.2,4.42,0.421,2.97
CCGACCGGGGCAAGGTTACCATAACGCACAGCCA,0.591,1.02,-0.0287,0.604,-0.88,1.3,1.3,1.18,-0.0517,0.495,0.434,0.22,-0.24,-0.801,0.684,0.376,-0.0438,1.28,0.236,1.97
CAAACTAGGTCACGAATGGTCAAAGTCGAATGAC,4.48,5.29,0.845,3.46,0.546,5.82,9.24,7.45,5.7,7.36,8.28,9.26,2.84,3.79,2.55,2.47,0.0543,3.22,0.681,4.62
CAAACTAGGTGACCGGAAGGTCAAAGTCCGCATG,6.44,4.09,4.16,3.51,0.36,4.99,6.71,5.5,3.01,5.06,7.47,7.68,2.87,3.33,3.59,4.49,1.01,5.41,0.811,3.81
ACATACAGGTGATGAAGGTAACTCAGGCTATCAT,0.328,0.419,0.233,0.198,-0.055,0.484,1.06,0.534,0.477,0.425,1.27,1.16,1.17,0.566,0.36,0.132,0.441,0.745,0.688,0.588
GCTCGGAGGACAAGGTCAGAGCTTTGTCCGTAGA,1.71,2.02,-0.543,1.29,-0.667,2.5,0.957,1.67,-0.521,0.794,-0.433,0.861,-1.56,-1.45,0.708,1.55,-0.264,2.24,-0.542,3.52
CGGACTGGGGCAAGGTTACCATAACGCACAGCCA,0.491,1.02,-0.284,1.05,-0.449,2.67,4.88,4.78,2.59,4.2,4.9,5.59,0.588,0.000804,0.759,0.516,-0.28,1.03,-0.565,1.67
TGAATGAGATTATAAGATCAGGGAACGTTGCAAA,-0.81,-0.599,-0.661,-0.508,-0.369,-0.202,0.324,0.0746,0.527,0.406,-1.28,-0.236,0.555,0.576,-1.31,-0.518,-0.193,-0.548,0.0948,-1.13
CGTCCAAGGTCAAAGGTGAGTGAAGAGATGACGG,7.3,5.66,0.771,4.65,1.11,6.66,8.58,7.77,5.88,7.38,4.29,5.13,0.48,-0.248,2.01,5.5,1.01,7.17,1.07,5.55
CGTCCTAGGTCAATGCTAGGTCAGTGAAAGCATT,3.74,3.83,1.98,2.38,0.076,3.34,1.92,2.52,0.255,1.31,3.18,3.31,-0.391,-0.333,2.76,2.57,-0.195,4.13,-0.0967,4.06
GCTTGTAGGTCAAGGTTAAGAAAGACTAAGCTAA,5.3,4.01,0.371,3.16,0.186,5.37,9.1,7.63,6.21,7.79,7.82,8,2.05,1.01,1.99,2.52,0.226,3.43,1.18,4.32
CAAACTAGGTTACAGAGGTCAAAGTCCGTGCGTA,6.15,6.43,7.09,5.72,2.18,5.82,7.94,7.19,5.19,6.82,7.75,7.64,1.98,1.29,4.38,6.32,7.32,7.03,2.06,4.44
AGAAGGAGGTTATACGTAGATCAGGGAAGAAAGT,1.61,1.45,0.366,1.43,0.303,2.43,1.33,1.28,0.492,0.986,2.41,1.24,2.08,0.617,1.18,1,1.06,0.963,1.33,1.34
CCAGACAGGTGAGAAGGTCACTCAGCCTCGATTA,2.4,2.53,0.729,2.7,-0.075,3.65,2.01,3.07,0.629,1.98,1.76,2.14,-0.281,-1.25,3.61,3.25,1.11,4.09,2.83,3.58
AGAACGAGGGTAATGAGTTGATAGCACGGGTGGC,-0.398,-0.272,-0.536,-0.672,-0.615,0.387,1.08,0.119,0.202,0.182,1.74,1.31,-0.702,-0.588,-0.465,0.134,1.17,-0.279,-0.76,0.509
CCGACTGGGGCTAAGGTTACCATACTCAGTACGA,0.144,0.0677,-0.428,0.815,-0.943,2.71,5.47,5.55,4.41,5.78,0.598,2.11,-0.549,-0.925,0.343,0.473,-0.328,1.12,-0.0476,1.12
CAAACTAGGTCAAGAGGTCAAAGTACGCTTCCCG,7.11,6.18,5.74,5.71,2.26,6.64,10,8.3,7.25,8.63,8.34,8.65,3.41,3.08,4.62,6.26,3.22,7.37,3.18,5.45
CAAACTAGCTCAAGGTCAAAGTCGGTTTGTGCCA,4.51,5.18,5.93,4.13,1.45,4.17,1.21,2.95,0.947,2.05,1.26,1.78,-0.371,-0.234,2.07,4.39,2.66,4.08,0.525,3.88
GCGGCTGGGGCATCAGCAGGTTACCATAACTTAA,-0.5,-0.215,-0.622,0.239,-0.602,0.602,-0.0151,-0.415,-0.593,-0.53,-0.444,0.118,-1.33,-0.84,0.149,0.178,-0.595,0.635,-0.988,0.966
CCTACTTGGCCACGAAAGGTCATTGATTCAGTGA,4.07,5.32,5.29,4.61,1.16,4.46,1.84,3.31,1.01,2.5,1.97,2.14,0.246,0.627,3.9,5.3,1.97,5.51,2.48,4.09
CCTAGTTCGTCAAGGTCACACACGCTATAGGTAC,4.55,3.92,2.75,4.06,1.33,4.36,2.52,3.46,0.804,2.23,1.21,2.33,1,1.24,4.18,5.38,10.4,4.97,2.49,4.37
ACTGGCAGGCCAAGTTTGGGTCACTCAAACAAAG,0.314,0.00721,-0.384,0.727,-0.59,1.36,-0.374,-0.085,-0.662,-0.496,-0.444,0.61,-1.01,-1.29,0.0864,0.677,-0.347,1.4,-0.396,1.74
